Drawing on PubChem BioAssay AID485317 (Broad Institute, 2010), this text covers inhibition for 61 compounds.

Hit rate of the full screen: of about 290,000 compounds, about 11,000 (3.8%) were called active.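 Rule for the calls: active = mean replicate inhibition above about 79%, with every replicate also reaching it (limit read from the data); inconclusive = only one of the two criteria met; inactive = mean below limit and not every replicate reaching it.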 Shown is part of a subset that was picked to be rich in actives.

The target in this test is FAD-linked sulfhydryl oxidase ALR (Homo sapiens) (UniProt P55789). In words: inhibitors of human ALR sulfhydryl oxidase, primary screen, biochemical, H2O2 detection, HRP-luminol luminescence, single point (AID 485317). The settings on record: purified ALR, DTT oxidation, stronger effect = higher value, concentration not given here.
Sequence of FAD-linked sulfhydryl oxidase ALR (Homo sapiens) (P55789 whole entry, looked up): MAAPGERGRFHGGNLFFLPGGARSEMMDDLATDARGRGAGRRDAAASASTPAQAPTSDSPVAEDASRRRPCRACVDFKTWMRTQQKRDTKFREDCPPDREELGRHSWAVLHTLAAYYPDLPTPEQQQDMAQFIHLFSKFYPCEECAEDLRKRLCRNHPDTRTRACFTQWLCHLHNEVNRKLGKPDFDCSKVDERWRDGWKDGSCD
With `COc1cc(/C=C/C(=O)OCC(=O)NC2CC2)cc(OC)c1OC`, the inhibition was -0.461% (inactive).

Turning to `CC(=O)Nc1cccc(-c2nc3ccccc3s2)c1C`, the inhibition was -21% (inactive).

Take `COc1ccc(OC)c(/C=C/C(=O)c2ccc3c(c2)OCO3)c1`: the inhibition is 3.84% (inactive).

With `CC(C)c1ccc(NC(=O)COC(=O)c2ccc(CN3CCCC3=O)cc2)cc1`, the inhibition was -43.2% (inactive).

For the compound `COc1cc(C(=O)NC2CCN(C)CC2)ccc1Nc1ncc2c(n1)N(C1CCC(O)CC1)CCC(=O)N2C` (stereo unspecified), the inhibition was -1.63% (inactive).

Consider `Cc1cc(NC(=O)COC(=O)/C=C/c2ccc(C)o2)no1`, for which the inhibition was -2.34% (inactive).

For the compound `N#Cc1ccsc1NC(=O)CN1CCCCC1`, the inhibition is 3.1% (inactive).

As for `Cc1nc2cc(NC(=O)NC3CC3)ccc2n1C`, the inhibition was 50.8% (inactive).

Turning to `Cc1ccc(CS(=O)Cc2ccc(C(=O)N3CCOCC3)o2)cc1` (stereo unspecified), the inhibition is -2.5% (inactive).

Regarding `COc1cc(/C=C(\C#N)c2nc3c(s2)CC(C)CC3)ccc1O` (stereo unspecified), the inhibition was 70% (inactive).

Take `Cc1ccc(NC(=O)CCNC(=O)c2ccc([N+](=O)[O-])cc2)cc1S(=O)(=O)N1CCOCC1`: the inhibition is -6.28% (inactive).

Turning to `CCCCN(C(=O)C1=NN(c2cc(C)ccc2C)C(=O)CC1)c1c(N)n(CCC)c(=O)[nH]c1=O`, the inhibition is 0.0423% (inactive).

Regarding `CC(=O)Nc1ccc(NC(=O)CCN2C(=O)C3CC=CCC3C2=O)cc1` (stereo unspecified), the inhibition is -1.74% (inactive).

Regarding `COc1cccc(-c2ccc(SCC(=O)N3CCN(c4ccccc4)CC3)nn2)c1`, the inhibition was 88.3% (active).

For `COc1ccc(C(CNC(=O)c2cccc(NS(=O)(=O)c3ccc(C)c(F)c3)c2)N2CCCC2)cc1` (stereo unspecified), the inhibition was -7.21% (inactive).

Take `Cc1cc(Nc2ccccc2)n(C(=O)c2ccc(N)cc2)n1`: the inhibition was 28.5% (inactive).

Take `CCCNC(=O)c1ccc(N2CCC3(CC2)CC(c2cccc(Br)c2)=NO3)c(NC(=O)c2ccco2)c1`: the inhibition was 6.36% (inactive).

As to `O=C(O)c1ccccc1C(=O)Nc1ccccc1[N+](=O)[O-]`, the inhibition was -2.15% (inactive).

With `CCCC(CNC(=O)COC(=O)C1=NNC(=O)CC1)c1ccc(Cl)cc1Cl` (stereo unspecified), the inhibition is 0.0724% (inactive).

With `O=C1CSC(=S)N1c1ccc(O)cc1`, the inhibition was 91.3% (active).

Turning to `COc1cc(OC)cc(-c2c(-c3cccs3)c3cc(-c4ccc(OC)nc4)ccc3n2C)c1`, the inhibition was -18.1% (inactive).

With `COCOc1cc(O)c(C(=O)/C=C/c2ccc(OCOC)c(OCOC)c2)c(OCOC)c1`, the inhibition is 94.9% (active).

With `Cc1ccc(S(=O)(=O)CC(=O)Nc2nnc(C)s2)cc1`, the inhibition was -1.7% (inactive).

In the case of `COc1ccc(-c2cc(-c3ccc(N)cc3)nc(N)c2C#N)cc1OC`, the inhibition was 98.9% (active).

For `O=C(COc1cccnc1[N+](=O)[O-])Nc1ccc(Cl)cc1F`, the inhibition is -1.28% (inactive).

Regarding `Cc1cc(O)c(Sc2ccccc2)c(=O)o1`, the inhibition was -17.8% (inactive).

With `CCNc1nc(NCC)nc(N/N=C/c2ccc(O)c(OC)c2)n1`, the inhibition is 99.1% (active).

Consider `COc1cc(OC)cc(-c2c(C#Cc3ccsc3)c3cc(-c4ccc(SC)cc4)ccc3n2C)c1`, for which the inhibition is -4.93% (inactive).

As for `CC(C)n1c(=S)[nH]c2cc(C(F)(F)F)ccc21`, the inhibition was 25.9% (inactive).

With `COc1ccccc1OCCNC(=O)C(CCSC)NC(=O)COc1ccccc1` (stereo unspecified), the inhibition was 0.393% (inactive).

As for `CCOC(=O)c1ccc(-n2c(CCC(=O)O)ccc2-c2ccccc2)cc1`, the inhibition is 6.43% (inactive).

For `CCOCCn1[nH]c2ccccc2c1=O`, the inhibition was 52.9% (inactive).

As to `COc1cc(/C=N/NC(=O)c2ccoc2C)ccc1OCCN1CCCCC1`, the inhibition is -5.33% (inactive).

On to `Cc1ccc(S(=O)(=O)N(C)c2ccc(OCC(=O)OCc3ccc(C#N)cc3)cc2)cc1`, for which the inhibition is 2.46% (inactive).

In the case of `Cc1cccc(Nc2nnc(SCC(=O)c3c(N)n(C4CC4)c(=O)[nH]c3=O)s2)c1C`, the inhibition was -3.29% (inactive).

Regarding `COc1cccc(NC(=O)Cn2c3ccccc3c3nc4n(c(=O)c32)CCS4)c1`, the inhibition is 85.8% (active).

For `O=C(COC(=O)/C=C/c1nc2ccccc2s1)Nc1ccccc1Oc1ccccc1`, the inhibition is 28.6% (inactive).

Regarding `O=C(Cn1nc(Cc2cccnc2)c2ccccc2c1=O)NCC1CCCO1` (stereo unspecified), the inhibition is 98% (active).

On to `O=C(CN1CCOC1=O)N1CCCC(Nc2ccc(F)c(F)c2)C1` (stereo unspecified), for which the inhibition is 12.5% (inactive).

On to `Cc1nc(C)c(-c2csc(NCCc3ccccc3)n2)s1`, for which the inhibition is 24% (inactive).

Regarding `CC(=O)Nc1ccc(NC(=O)CSCc2cnn(-c3ccccc3)c2-n2cccc2)cc1`, the inhibition is 98.3% (active).

Turning to `COc1cccc(N2CC(NS(=O)(=O)c3ccc(Cl)cc3)CC2=O)c1` (stereo unspecified), the inhibition was -2.83% (inactive).

For `COc1ccccc1NC(=O)CCN1CCN(c2ccc(Cl)cc2)CC1`, the inhibition was 89.1% (active).

For `C#CCNC(=O)[C@H](Cc1ccc(C(=O)c2ccccc2)cc1)NC(=O)OC(C)(C)C`, the inhibition is -2.67% (inactive).

Turning to `CC1(C)O[C@@H]2[C@H](O1)[C@@H](CO)O[C@H]2n1c(N2CCCCC2)nc2c(N)ncnc21`, the inhibition is 1.47% (inactive).

Consider `O=[N+]([O-])c1ccccc1Nc1ccc(O)cc1`, for which the inhibition is 99.6% (active).

In the case of `COc1cc(C=O)c(Br)cc1OCC(=O)NCc1ccccc1`, the inhibition is -3.31% (inactive).

As to `CCOc1ccc(NC(=O)CN(C)C(=O)CCSc2ccc(F)cc2)cc1OCC`, the inhibition was -3.71% (inactive).

`COc1ccc2ccn(C)c2c1`: the inhibition was 7.82% (inactive).

Take `CC[n+]1cc(C)ccc1/C=C/c1ccc(N(C)C)cc1`: the inhibition was 99.4% (active).

`CCCCNC(=O)Nc1c(C)cc(SC#N)cc1C`: the inhibition was 96.7% (active).

For the compound `COc1ccc([C@H]2CC(=O)C=C(c3ccc(CO)cc3)C2)cc1`, the inhibition was -0.829% (inactive).

Turning to `Cc1ccc(C(=O)CNc2ccc(F)cc2)cc1`, the inhibition was -18.2% (inactive).

In the case of `COc1ccc(/C=N/NC(=O)c2ccc(Cl)cc2)cc1COC(C)=O`, the inhibition was 5.91% (inactive).

For the compound `O=C(Nc1cccc(NC(=O)N2CCN(c3ccccc3)CC2)c1)N1CCN(c2ccccc2)CC1`, the inhibition was -1.81% (inactive).

Turning to `CCc1ccc2nc(Nc3ncc(C(C)=O)c(C)n3)nc(C)c2c1`, the inhibition was -4.9% (inactive).

As for `O=C(NCCC1CCCCN1S(=O)(=O)c1ccc(Cl)cc1)C(=O)NCc1ccco1` (stereo unspecified), the inhibition is -1.02% (inactive).

As to `COC(=O)c1ccc(C)c(NC(=O)Cn2c(C)csc2=O)c1`, the inhibition was -1.89% (inactive).

With `O=C(NCCc1ccc(F)cc1)c1ccc2nccnc2c1`, the inhibition was -6.27% (inactive).

With `CCn1c(CNS(=O)(=O)c2ccc(Cl)cc2)n[nH]c1=S`, the inhibition was 21.4% (inactive).

Turning to `CC(C)NC(=O)c1ccc(Sc2ccccc2)c([N+](=O)[O-])c1`, the inhibition was 5.17% (inactive).
